Screens from PubChem.
The full list was thinned out, with hits kept by preference.
fixLJ activator = activators of Burkholderia fixLJ two-component system, primary screen, B. multivorans, GFP reporter. B. multivorans fixK-promoter GFP reporter, 18 h; stronger effect = higher value. 29,000 tested, 0.3% active. z-score (test concentration not listed). AID 1918990, 2023;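 active = replicate mean overnight rise in green fluorescent reporter signal, 3 or more SD over negative controls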
Each line names hits and unclear results; the compound was inactive in the other large screens; ! = not confirmed by another sample.

CC[C@H](NC(C)C)[C@H](O)c1ccc(O)c2[nH]c(=O)ccc12	none
O=c1oc2ccc3ccccc3c2cc1-c1nnc(Nc2ccccc2F)s1	none
CCOc1ccc(-n2c(=O)c3c(C)c(C)sc3n(CC(=O)c3ccccc3)c2=O)cc1	fixLJ activator 3.2
O=C1NCC2(CCN(C(=O)CCCc3nc(-c4ccncc4)no3)CC2)O1	none
CCOCCCn1c(=N)c(C(=O)NC2CCCC2)cc2c(=O)n3cccc(C)c3nc21	none
CCn1c(N)nc2cc(C(=O)N(C)Cc3ccc4nsnc4c3)cnc21	none
Cc1ccc(S(=O)(=O)c2cnc(SCC(=O)Nc3cccc(Cl)c3)nc2N)cc1C	none
CC(=O)N1CCc2cc(Br)cc(S(=O)(=O)N3CCN(c4cccc(C(F)(F)F)c4)CC3)c21	fixLJ activator 3.3
CN(C)S(=O)(=O)CC1CN(C(=O)c2cccnc2SCCc2ccccc2)CC1O (configuration not stated)	none
CNC(=O)c1cc(-c2cccc(C(=O)N3CCCC3CO)c2)ccc1Cl (configuration not stated)	none
Cc1ccc2nc(-c3ccc(NC(=O)C(F)(F)F)cc3)sc2c1	none
CC1CCCCN1CCCNC(=O)Cn1ncc2c3ccccc3n(Cc3ccccc3F)c2c1=O (configuration not stated)	none
CCOc1ccc(NS(=O)(=O)c2ccc3c4c(cccc24)C(=O)N3)cc1	none
O=C(CC12CC3CC(CC(C3)C1)C2)NCCNC(=O)c1ccccc1Cl	none
CCN1CCc2nc3sc(C(=O)c4ccccc4)c(N)c3cc2C1	fixLJ activator 26
Cc1c[nH]c(CNC(=O)C2(c3cccs3)CC2(C)C)c(C)c1=O (configuration not stated)	none
COc1ccc(OCC2CCCN(C(=O)C3CCN(C(C)=O)CC3)C2)cc1 (configuration not stated)	none
CCc1ccc(C(=O)CC2(O)C(=O)N(CCc3ccccc3)c3ccc(Cl)cc32)cc1 (configuration not stated)	none
CCOc1ccc2cc(-c3nnc(Nc4ccc(C)cc4)s3)c(=O)oc2c1	none
O=C(NCc1cc(-c2ccc(F)cc2)no1)C1CCCCn2nnnc21 (configuration not stated)	none
CCCCS(=O)(=O)N1CCC2(CC1)OCCc1cc(OC)ccc12	none
CC(C)N(Cc1ccccc1)C(=O)Cn1ncc2c3ccccc3n(Cc3ccccc3)c2c1=O	none
CCOc1ccc(-n2c(=O)c3c(C)c(C)sc3n(CC(=O)N(CC)Cc3ccccc3)c2=O)cc1	none
Cc1cnn(CC(=O)NCC2CCCN(C(=O)Cc3c(C)nc(C)[nH]c3=O)C2)c1 (configuration not stated)	none
O=c1oc2cc(O)ccc2cc1-c1nnc(Nc2ccccc2F)s1	fixLJ activator 23
CN(Cc1ccccc1)C(=O)c1ccc2c(c1)N(Cc1ccccc1F)C(=O)c1ccccc1S2(=O)=O	none
Cn1c(=O)c2nc3ccc(NC(=O)C(F)(F)F)cc3nc2n(C)c1=O	fixLJ activator 14
CCCCN(C)CCCNC(=O)Cn1ncc2c3ccccc3n(Cc3cccc(Cl)c3)c2c1=O	fixLJ activator 6.4
COc1ccc(C(=O)N2CC(O)C(Cc3cc(C)no3)C2)c(C)c1 (configuration not stated)	none
CN1CCc2nc3sc(C(=O)c4ccc(F)cc4)c(N)c3cc2C1	none
Cc1ccc(F)cc1S(=O)(=O)N1CCC(O)C(C(=O)O)C1 (configuration not stated)	none
Cc1ccccc1NC(=O)c1sc2nc3c(cc2c1N)CN(Cc1ccccc1)CC3	none
COc1ccc(CN2COc3ccc4c(-c5ccccc5)cc(=O)oc4c3C2)cc1	fixLJ activator 3.7
O=S(=O)(Cc1ccc(Cl)cc1F)N1CCN(c2cnccn2)CC1	none
COc1cccc(SCC(=O)NCc2csc(-c3cnccn3)n2)c1	none
O=C(C1CC1)N1CCc2cc(Br)cc(S(=O)(=O)N3CCN(c4cccc(Cl)c4)CC3)c21	none
CCN1CC(NC(=O)c2coc(COc3cccc(F)c3)n2)CC1=O (configuration not stated)	none
Cc1ccc(CN2COc3ccc4c(-c5ccccc5)cc(=O)oc4c3C2)cc1	none
Cc1ccc(CN2C(=O)C(=O)c3cc(Br)cc(C)c32)cc1	none
O=C(Cn1ncc2c3ccccc3n(Cc3ccc(Cl)cc3)c2c1=O)NCCCc1ccccc1	none
CC(=O)c1cccc(NC(=O)Cn2cnc3c2c(=O)n(C)c(=O)n3C)c1	none
Cc1nc2ccc(C(=O)N3CCCC4(CCc5cn[nH]c54)C3)cc2[nH]1 (configuration not stated)	none
C=CCCN1CCC(O)[C@]2(CCCN(C(=O)COC(C)C)C2)C1 (some centres not stated)	none
CN1CC(=O)N2CCN(Cc3nn(C)c4cccc(Cl)c34)CC2C1=O (configuration not stated)	none
CCN1CC(C(=O)Nc2ccc(Oc3nn[nH]n3)cc2)CC1=O (configuration not stated)	none
CCCSc1ccccc1NC(=O)NC(C)c1nnc(N)s1 (configuration not stated)	none
CN(CC(=O)NCc1csc2c1CCCC2)C1CCS(=O)(=O)C1 (configuration not stated)	none
O=C(Cn1ncc2c3ccccc3n(Cc3cccc(Cl)c3)c2c1=O)NCCCc1ccccc1	fixLJ activator 19
Cn1nc(CNC(=O)C2CCCCn3nnnc32)c2c(Cl)cccc21 (configuration not stated)	fixLJ activator 3.3
NC(CO)C(=O)NNCc1ccc(O)c(O)c1O (configuration not stated)	fixLJ activator 3!
O=C(NCC1CCCN(S(=O)(=O)c2ccc(F)cc2)C1)c1ccon1 (configuration not stated)	none
CCN(CC)CCCNC(=O)Cn1ncc2c3ccccc3n(Cc3ccccc3)c2c1=O	none
CC1CN(c2ccc(Cl)cc2)C(=O)CN1C(=O)c1ccc(N)nc1 (configuration not stated)	none
Cc1cc(C)nc(-c2ccc(C(=O)N3CCNC(=O)C3CCO)cc2)n1 (configuration not stated)	none
Cc1ccccc1Cn1c2ccccc2c2cnn(CC(=O)NCc3cccc(Cl)c3)c(=O)c21	none
COc1ccc(OCC2CCCN(C(=O)c3ccc4nc(C)[nH]c4c3)C2)cc1 (configuration not stated)	fixLJ activator 3.4
COC(=O)Cc1c(C)c2ccc3c(c2oc1=O)CN(Cc1ccc(C)cc1)CO3	none
Cc1cc(CC(=O)NCc2cccnc2N(C)CCc2ccccn2)on1	none
Cc1ccc(Cn2c3ccccc3c3cnn(CC(=O)Nc4cc(Cl)ccc4C)c(=O)c32)cc1	none
CCC(=O)N1CCc2cc(Br)cc(S(=O)(=O)N3CCN(c4ccccc4)CC3)c21	none
COc1cc2c(cc1NC(=O)c1ccccc1C)n(C)c(=O)n2C	none
CCCCN(CC)CCCNC(=O)Cn1ncc2c3ccccc3n(Cc3ccc(F)cc3)c2c1=O	none
CN(Cc1ccccc1)C(=O)Cn1ncc2c3ccccc3n(Cc3cccc(Cl)c3)c2c1=O	fixLJ activator 5.5
COc1ccc(C(=O)CCC(=O)NC2COCCC2OC)cc1 (configuration not stated)	none
O=C(Cn1ncc2c3ccccc3n(Cc3cccc(Cl)c3)c2c1=O)NCCCN1CCCCC1	fixLJ activator 16
CCC(NC(C)C)C(O)c1ccc(O)c(O)c1 (configuration not stated)	fixLJ activator 8.2
CCCN(CCC)CCCNC(=O)Cn1ncc2c3ccccc3n(Cc3ccc(F)cc3)c2c1=O	none
CNS(=O)(=O)c1cccc(NC(=O)NC(CC(C)C)c2cccnc2)c1 (configuration not stated)	none
Cc1ccc(-n2c(=O)c3c(C)c(C)sc3n(CC(=O)c3ccc(Cl)cc3)c2=O)cc1C	none
